# Calls of active or inactive are those of the source. Rule for the calls: active = hit-call score of the fitted dose curve at least 0.9, where 1 is the maximum; inconclusive = response in the unintended direction; inactive = score below 0.9.
# Target: Estrogen receptor (Homo sapiens) (UniProt P03372)
# Assay: OT_ERa_GFPERaERE_0120: Odyssey Thera (OT) 2-hour HeLa Transcription Induction Assay for Estrogen Receptor (AID 2283382)
# In short: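 HeLa cells were dosed with test chemical and read 2 hours later for GFP-ERα/ERE-linked fluorescent protein induction by fluorescence microscopy. Gain-of-signal was fitted relative to DMSO baseline, quantified by high content image analysis.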
# Chain of Estrogen receptor (Homo sapiens) (P03372 whole entry, looked up): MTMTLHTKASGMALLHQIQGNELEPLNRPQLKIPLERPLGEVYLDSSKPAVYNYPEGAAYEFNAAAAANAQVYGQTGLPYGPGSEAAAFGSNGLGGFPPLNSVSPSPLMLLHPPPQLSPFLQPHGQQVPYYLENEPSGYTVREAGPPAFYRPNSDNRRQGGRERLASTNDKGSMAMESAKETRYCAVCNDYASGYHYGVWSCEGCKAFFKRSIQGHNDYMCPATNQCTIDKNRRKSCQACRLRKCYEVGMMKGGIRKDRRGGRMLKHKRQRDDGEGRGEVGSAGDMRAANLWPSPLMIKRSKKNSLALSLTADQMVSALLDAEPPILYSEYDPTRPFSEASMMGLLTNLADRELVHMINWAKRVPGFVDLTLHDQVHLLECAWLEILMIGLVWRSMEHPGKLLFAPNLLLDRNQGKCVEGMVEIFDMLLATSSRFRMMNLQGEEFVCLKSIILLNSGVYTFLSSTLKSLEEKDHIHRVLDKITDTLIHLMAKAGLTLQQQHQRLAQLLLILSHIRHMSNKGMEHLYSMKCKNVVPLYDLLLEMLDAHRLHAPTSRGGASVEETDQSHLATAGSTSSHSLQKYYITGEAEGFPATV
Compound,AC50,outcome
CCCCOC(=O)[C@@H](C)Oc1ccc(Oc2ccc(C(F)(F)F)cn2)cc1,46.5 µM (active),–
CCCCOC(=O)C(C)Oc1ccc(Oc2ccc(C(F)(F)F)cn2)cc1 (stereo not given),–,inactive
CCOC(=O)C(C)Oc1ccc(Oc2cnc3cc(Cl)ccc3n2)cc1 (stereo not given),–,inactive
CCCN(CCC)c1c([N+](=O)[O-])cc(C(F)(F)F)c(N)c1[N+](=O)[O-],0.895 µM (active),–
c1ccc2[nH]c(-c3cscn3)nc2c1,–,inactive
C#CCOC(=O)[C@@H](C)Oc1ccc(Oc2ncc(Cl)cc2F)cc1,–,inactive
Cc1nn(C)c(Oc2ccccc2)c1C=NOCc1ccc(C(=O)OC(C)(C)C)cc1,–,inactive
O=C(O)c1ccccc1,–,inactive
CCSC(=O)N(CC(C)C)CC(C)C,–,inactive
OB(O)O,–,inactive
CCCOC(=O)c1ccc(C(=O)OCCC)nc1,–,inactive
CCOC(=O)COc1cc(-n2ncc(C(F)(F)F)c(C)c2=O)c(F)cc1Cl,–,inactive
COc1c(Cl)ccc(Cl)c1C(=O)O,–,inactive
CCN(CC)C(=O)c1cccc(C)c1,–,inactive
CCN(Cc1c(F)cccc1Cl)c1c([N+](=O)[O-])cc(C(F)(F)F)cc1[N+](=O)[O-],6.39 µM (active),–
CCCCCOC(=O)COc1cc(N2C(=O)C3=C(CCCC3)C2=O)c(F)cc1Cl,–,inactive
CCOC(=O)NCCOc1ccc(Oc2ccccc2)cc1,–,inactive
O=C(Nc1ccc([N+](=O)[O-])cc1Cl)c1cc(Cl)ccc1O,–,inactive
N#CSCSc1nc2ccccc2s1,–,inactive
O=C(O)C1(C(=O)Nc2ccc(Cl)cc2Cl)CC1,–,inactive

# — PubChem BioAssay (EPA / NIEHS)
